Source: PubChem BioAssay
In the library only some 28% were active in any assay of this set; here they are far more common.
CYP2C9 inhib = blockers of cytochrome P450 2C9 activity – biochemical, luminescence, ADME assay, primary screen | P11712 | CYP2C9 Supersomes, luciferin-H conversion | inhibition, % at 5 µM | hit rate 20% among 96,000;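 active = blocking of liver enzyme CYP2C9 beyond about 50% at 5 µM, limit read from the data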
Target sequence (P11712 whole entry, looked up): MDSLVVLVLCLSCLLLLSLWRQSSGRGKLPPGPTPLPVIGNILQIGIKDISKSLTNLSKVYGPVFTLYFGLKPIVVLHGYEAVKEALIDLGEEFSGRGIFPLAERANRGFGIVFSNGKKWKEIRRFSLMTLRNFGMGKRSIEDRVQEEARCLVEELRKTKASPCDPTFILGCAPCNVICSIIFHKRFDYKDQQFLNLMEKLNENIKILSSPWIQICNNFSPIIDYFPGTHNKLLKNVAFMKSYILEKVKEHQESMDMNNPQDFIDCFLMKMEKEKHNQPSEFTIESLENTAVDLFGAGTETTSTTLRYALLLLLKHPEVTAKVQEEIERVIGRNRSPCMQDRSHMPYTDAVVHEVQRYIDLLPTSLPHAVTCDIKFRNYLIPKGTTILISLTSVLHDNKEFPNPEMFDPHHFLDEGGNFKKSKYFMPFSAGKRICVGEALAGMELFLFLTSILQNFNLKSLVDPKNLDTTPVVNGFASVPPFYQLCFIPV
PTK2B oligo ant = antagonists of Pyk2 self-association, primary screen, Q293 cells, FERM NanoBiT luminescence, HTS. stronger effect = lower value. hit rate 0.83% among 99,000. Protein-tyrosine kinase 2-beta (Homo sapiens), Q14289. z-score (the deposit names both 25 µM and 10 µM);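 active = Z-score of -3 or lower, scaled per plate to the spread of control and sample wells; inactive = z-score above -3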;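 also: negative z-score means lost luminescence so less FERM oligomerization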
CYP2C9 act = human CYP2C9 activators, primary screen, biochemical, luminescence | Cytochrome P450 2C9 (Homo sapiens), P11712 | recombinant CYP2C9, luciferin-H conversion; stronger effect = higher value; factor 1 = untreated enzyme, 0 = blocked | activation factor at 5 µM | hit rate 1.4% among 96,000 | AID 1024, 2008;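 active = activation factor of 2 or more for CYP2C9 at a 5 µM dose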
CYP2C19 activ = human CYP2C19 activators, primary screen, biochemical, luminescence; recombinant CYP2C19, luciferin-H EGE luminescence; stronger effect = higher value; 0 = fully inhibited enzyme, 1 = untreated enzyme; 96,000 tested, under 10 active; activation factor at 5 µM;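 active = activation factor of at least 2 at 5 µM in the primary screen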
CYP2C19 inhib = blockers of cytochrome P450 2C19 activity – biochemical, luminescence, ADME assay, primary screen | inhibition, % at 5 µM | AID 778, 2007 | CYP2C19 Supersomes, luciferin-H EGE luminescence, 30 min | hit rate 21% among 96,000;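 active = CYP2C19 inhibition above a set limit at 5 µM in the primary screen, cut at about 50% in these data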
A number is an active result; n = inactive; x = no result shown.

SMILES	CYP2C9 inhib	PTK2B oligo ant	CYP2C9 act	CYP2C19 activ	CYP2C19 inhib
COc1cc(C)nc(OCCNS(=O)(=O)c2cc(C)ccc2C)n1	n	n	n	n	81.6
COc1cc2c(cc1NC(=O)COc1ccccc1OC)oc1ccccc12	n	n	n	n	n
CSC1=C(C#N)C(c2ccccc2Cl)C2=C(N1)c1ccccc1C2=O (stereo not drawn)	n	n	n	n	53
COc1ccccc1CNC(=O)Nc1cccs1	n	n	n	n	88
CC(Sc1nnc(C2CCCCC2)n1N)C(=O)NCc1ccc2c(c1)OCO2 (stereo not drawn)	n	n	n	n	n
CCOc1nc(Nc2ccc(OC)c(Cl)c2)nc(OCC)n1	n	n	n	n	n
CCOc1ccccc1NC(=O)CN1CCC(NC(=O)c2ccccc2)CC1	n	n	n	n	95
CCOC(=O)CSc1cc(CS(=O)(=O)c2ccccc2)nc(-c2ccccc2)n1	54	n	n	n	81
CCC(c1c(C)[nH]oc1=O)c1c(C)[nH]oc1=O	n	n	n	n	n
CCn1c(SCC(=O)OC2CCCCC2)nc2ccccc2c1=O	77	n	n	n	87
Cc1cc2oc(=O)cc(CN3CCCCC3C)c2c(C)c1Cl (stereo not drawn)	n	n	n	n	55.6
COc1ccc(C)cc1S(=O)(=O)N(C)CC(=O)N1CCCCC1	x	n	x	x	x
CCOc1cc(S(=O)(=O)n2nc(C)cc2C)ccc1F	n	n	n	n	73
CC(C)C(=O)Nc1ccc2c(c1)C(=O)N(CCC(=O)O)C2=O	n	n	n	n	n
C=CCOc1c(Cl)cc(/C=N/O)cc1OC	n	n	n	n	98
Cc1ccc(NS(=O)(=O)c2cc(C(=O)NCCSc3ccc(C)cc3)ccc2C)cc1	78.4	n	n	n	66.9
CC(C)C(C(=O)Nc1nccs1)c1ccccc1 (stereo not drawn)	51.8	n	n	n	68.1
Cc1cccc(OCc2nnc3n2CCCCC3)c1	n	n	n	n	n
CCOC(=O)CSc1nnc(CSc2nc3ccccc3c(=O)[nH]2)n1-c1ccccc1	n	n	n	n	n
CCOc1ccc(S(=O)(=O)Nc2ccccc2SC)c2cccnc12	70.9	n	n	n	n
Cc1nn(C)cc1CNC(=O)Nc1ccc(Cl)c(Cl)c1	n	n	n	n	n
CCOC(=O)C(CCc1nnc(N)s1)C(=O)OCC	n	n	n	n	n
CC(NS(=O)(=O)c1ccccc1)C(c1cccs1)N1CCN(c2ccccc2)CC1 (stereo not drawn)	n	n	n	n	n
O=C(Nc1cccc2c1CCCC2)c1ccc(Br)o1	n	n	n	n	n
O=C(c1ccco1)N1CCN(c2nnc(-c3ccccc3)c3ccccc23)CC1	n	n	n	n	58.0
SMILES	CYP2C9 inhib	PTK2B oligo ant	CYP2C9 act	CYP2C19 activ	CYP2C19 inhib
CCOc1ccccc1C(=O)OCC(=O)Nc1ccc(OC(F)F)cc1	n	n	n	n	55
CC(C)c1nnc(-c2ccc(Cl)cc2)c(N(C)C)n1	n	n	n	n	n
NC(=O)COC(=O)c1ccc(Oc2ccccc2)cc1	n	n	n	n	55.4
CCCCSc1nnc2nc(C)cc(C)n12	n	n	n	n	n
COc1ccc(OC)c(C(=O)COC(=O)CNC(=O)C2CCCCC2)c1	n	n	n	n	n
COc1cccc(/C=C2/CN(C)CC3=C2OC(N)=C(C#N)C3c2cccc(OC)c2)c1 (stereo not drawn)	x	n	x	x	x
C=CCn1c(COc2cccc3ccc(C)nc23)nnc1SCC(N)=O	n	n	n	n	n
Cc1cc(C)cc(-n2nnc(C(=O)NCc3ccccc3Cl)c2N)c1	n	n	2.8	n	n
COc1ccc(NC(=O)CSc2nnc(-c3ccoc3C)n2CCc2ccccc2)cc1	89	n	n	n	88
CCOc1ccc2[nH]c(=O)c(CN(CCO)C(=O)c3ccc(F)cc3)cc2c1	n	n	n	n	n
COC(=O)Cn1c(CCS(=O)(=O)c2ccc(C)cc2)nc2ccccc21	n	n	n	n	66
CCN(CCNC(=O)C1CCN(S(=O)(=O)c2cccc3nsnc23)CC1)c1ccccc1	n	n	n	n	n
N#CC(C#N)=C/C(C#N)=C(/N)N1CCN(c2ccc(Cl)cc2)CC1	n	n	n	n	n
CC(C)CNS(=O)(=O)c1ccc(OCC(=O)Nc2ccc(F)cc2F)cc1	x	n	x	x	x
Cn1c(=O)c2c(ncn2Cc2cccc(Cl)c2)n(C)c1=O	n	n	n	n	n
O=C(Nc1ccccc1N1CCN(C(=O)c2ccc(Cl)cc2)CC1)c1cccnc1	93.1	n	n	n	88.0
CCCCNC(=O)c1onc(CSc2ccccc2C)c1C(=O)O	58.9	x	n	n	n
COc1ccc(-c2oc3ncnc(NCCN4CCOCC4)c3c2-c2ccc(OC)cc2)cc1	n	n	n	n	n
CCOC(=O)c1sc(NC(=O)c2sccc2C)cc1C	n	n	n	n	n
COCC(C)NC(=O)c1cccc(Cl)c1 (stereo not drawn)	n	n	n	n	n
CN=C(Nc1cccc(OC)c1)SC1CC(=O)N(c2ccc(C(=O)O)cc2)C1=O (stereo not drawn)	x	n	x	x	x
CCOCC(=O)Nc1nc2ccc(OCC)cc2s1	n	n	n	n	52
COCCn1c(C)c(C(=O)O)sc1=S	n	n	n	n	n
CCc1nc(SCC(=O)N2CCCc3ccccc32)c2oc3ccccc3c2n1	74	n	n	n	n
COc1cc(CCC(=O)OCc2nnc(-c3ccccc3)o2)cc(OC)c1OC	81.6	n	n	n	63.6
SMILES	CYP2C9 inhib	PTK2B oligo ant	CYP2C9 act	CYP2C19 activ	CYP2C19 inhib
CC(=O)CN1Cc2ccccc2/C1=N\C(=O)Nc1ccccc1	n	n	n	n	58
CC(=O)N1CCc2cc(Br)cc(S(=O)(=O)NCCN3CCCCC3C)c21 (stereo not drawn)	n	n	n	n	n
CN1/C(=N\O)c2cccc3cccc1c23	n	n	n	n	70.3
O=C(Nc1cc(Cl)ccc1N1CCOCC1)c1cnccn1	x	n	x	x	x
O=C(c1ccc2c(=O)n(Cc3ccco3)c(=S)[nH]c2c1)N1CCN(Cc2ccccc2)CC1	70	n	n	n	57
N#Cc1nc(-c2ccccc2F)oc1NCCN1CCOCC1	n	x	n	n	63.8
CCOC(=O)N1CCN(S(=O)(=O)c2ccc(C)cc2)C1c1ccccc1 (stereo not drawn)	70	n	n	n	91
